# Assay results as given in publication PMC4336329 (PLoS ONE, 2015).
# In all, about 310,000 compounds went through this assay and about 14,000 (4.5%) showed an effect of 50% or more. The effect is printed as a negative number. This excerpt belongs to a sample that is enriched for strong results.
# Biological target: human ether-à-go-go-related gene (hERG) potassium channel (human, UniProt Q12809)
# Test: primary screen, population patch clamp on CHO cells stably expressing hERG; higher = less effect of the substance
# 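Also: peak tail current of the secondary pulse compared with the same well before compound.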
# Chain of human ether-à-go-go-related gene (hERG) potassium channel (Q12809 whole entry, looked up): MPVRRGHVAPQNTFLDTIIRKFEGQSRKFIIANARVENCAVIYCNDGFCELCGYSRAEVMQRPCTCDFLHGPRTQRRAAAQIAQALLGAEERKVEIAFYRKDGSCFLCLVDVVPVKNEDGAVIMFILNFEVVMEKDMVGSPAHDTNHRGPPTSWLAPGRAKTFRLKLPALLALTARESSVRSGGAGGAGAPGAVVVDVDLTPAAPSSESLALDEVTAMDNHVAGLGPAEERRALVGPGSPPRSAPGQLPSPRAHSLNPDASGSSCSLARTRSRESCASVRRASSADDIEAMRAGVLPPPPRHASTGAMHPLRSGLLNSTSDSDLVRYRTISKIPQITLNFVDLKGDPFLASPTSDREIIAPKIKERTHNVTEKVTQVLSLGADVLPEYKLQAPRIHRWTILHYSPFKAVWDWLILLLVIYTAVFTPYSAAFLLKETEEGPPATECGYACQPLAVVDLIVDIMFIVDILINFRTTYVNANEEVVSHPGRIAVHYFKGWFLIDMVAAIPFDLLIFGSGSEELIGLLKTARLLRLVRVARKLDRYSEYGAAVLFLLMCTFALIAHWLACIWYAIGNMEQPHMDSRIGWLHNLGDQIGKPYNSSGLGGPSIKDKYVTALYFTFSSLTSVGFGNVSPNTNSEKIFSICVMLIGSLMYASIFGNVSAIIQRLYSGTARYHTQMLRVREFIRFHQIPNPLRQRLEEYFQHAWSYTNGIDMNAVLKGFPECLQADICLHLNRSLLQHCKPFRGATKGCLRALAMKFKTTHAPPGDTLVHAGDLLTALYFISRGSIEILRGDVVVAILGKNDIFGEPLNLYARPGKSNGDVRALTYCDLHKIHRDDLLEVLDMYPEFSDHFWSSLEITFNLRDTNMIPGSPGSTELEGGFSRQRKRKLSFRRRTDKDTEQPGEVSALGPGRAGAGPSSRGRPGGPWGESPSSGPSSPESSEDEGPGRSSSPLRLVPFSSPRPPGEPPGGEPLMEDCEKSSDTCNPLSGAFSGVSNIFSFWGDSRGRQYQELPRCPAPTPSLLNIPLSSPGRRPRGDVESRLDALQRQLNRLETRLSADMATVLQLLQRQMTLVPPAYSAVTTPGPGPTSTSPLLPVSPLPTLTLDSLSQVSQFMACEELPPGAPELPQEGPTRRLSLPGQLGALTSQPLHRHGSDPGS
row,SMILES,"hERG current change (%, negative = inhibition) at 10uM [%]"
1,COC(=O)c1ccc2c(=O)n(Cc3ccc4c(c3)OCO4)c(SCC(=O)N3CCCC3)nc2c1,-52.4
2,COc1cc(CNc2ccc3c(c2)CCC3)cc(OC)c1O,12.2
3,O=C(CCn1nc(-c2ccccc2)ccc1=O)N1CCCC1,-45
4,N#C/C(Cn1c[n+](NC(=O)Nc2ccccc2)cn1)=N/O.[Cl-],16.2
5,COc1ccc(CCNS(=O)(=O)c2ccc(Cl)cc2)cc1OC,-6.54
6,COc1cc2nc(CN3CCN(S(=O)(=O)c4ccc(Cl)cc4)CC3)[nH]c(=O)c2cc1OC,-58.2
7,CCc1ccc(CN2CCC(C(=O)Nc3ccc(Oc4ccccc4)nc3)CC2)o1,-58.9
8,O=C(c1ccc2nc(N3CCOCC3)sc2c1)N1CCCC1,-10.8
9,COc1ccc(NC(=O)c2ccc3c(=O)n4c(nc3c2)CCCCC4)cc1,-40
10,CC1(C)SC(=S)N(NC(=O)Nc2ccccc2)C1N(O)C(=O)Nc1ccccc1 (stereo not drawn),12.7
11,CC(=O)C(C(C)=O)C(c1ccccc1)c1nc2ccccc2[nH]c1=O (stereo not drawn),14.1
12,CN(C)CCCN1c2ccccc2Sc2ccc(Cl)cc21.Cl,-42.2
13,Cc1cccc(Nc2nc(NCc3ccco3)c3ccccc3n2)c1.Cl,-12.2
14,CCOC(=O)C1(CCOc2ccccc2)CCN(Cc2cccn2-c2ncccn2)CC1,-76.4
15,O=C(O)CN1CCN(C(c2ccccc2)c2ccccc2)CC1,30.4
16,CCc1ccc2nc(N(CCCN(C)C)C(=O)c3ccc(C(=O)c4ccccc4)cc3)sc2c1.Cl,-12.5
17,CC(=O)C[C@@H](O)CC(=O)[C@H]1OC(=O)CC/C=C\Cc2ccccc21,14.4
18,CCOc1ccc(-c2nnc(N3CCCCC3)c3ccccc23)cc1,-6.17
19,O=c1c2[nH]c3ccc(Cl)cc3c2ncn1CCN1CCCCC1,-68
20,Cc1ccc(CN2CCN(CCCc3ccccc3)CC2CCO)cc1 (stereo not drawn),-76.4
21,Cn1ncc(Cl)c1C(=O)N/N=C/c1cccc(OC2CSC2)c1,8.77
22,COc1ccc(/C=C2\SC(=S)N(NS(=O)(=O)c3ccccc3)C2=O)c(OC)c1,-33.1

row,SMILES,"hERG current change (%, negative = inhibition) at 10uM [%]"
1,Cc1ccc(CSc2nn3c(=O)c(C)nnc3s2)cc1,-13.9
2,CCn1c(=S)sc2c(=O)n(CC(=O)NCCCc3ccccc3)c(C)nc21,18.8
3,CCOC(=O)C1CCN(S(=O)(=O)c2cc(C(=O)OC)n(C)c2)CC1,-8.49
4,COc1ccc(/C=C(/NC(=O)c2ccc(OC)c(OC)c2)C(=O)NCCCn2ccnc2)cc1,11.5
5,OCCN1CCN(c2nc(-c3ccccc3)nc3c2oc2ccccc23)CC1,-6.34
6,C/C(=N/NC(=O)CNC(=O)c1ccco1)c1ccco1,2.11
7,O=C(NCc1ccncc1)C(=O)NCC1OCCCN1S(=O)(=O)c1cc(F)ccc1F (stereo not drawn),4.86
8,Cn1cc(CN2CCC(C(O)c3cccs3)CC2)c(-c2ccccc2F)n1 (stereo not drawn),-21.5
9,CC(=O)C1C(c2cccc(F)c2)c2c(n[nH]c2C)CC1(C)O (stereo not drawn),15.7
10,O=c1c(Cc2c(F)cccc2Cl)c(O)ccn1C1CC1,-11.7
11,COc1ccc2[nH]cc(CCNS(=O)(=O)c3ccccc3)c2c1,11.7
12,O=C(Nc1ccccc1F)c1ccc(CN2CCN(c3ccccc3)CC2)cc1,-70.7
13,COc1ccc(S(=O)(=O)N2CCOCC2)cc1NC(=O)CSc1ccccc1,-53.9
14,CC(C)NC(=O)c1cc2c(-c3ccc(Cl)cc3)nn(C)c2s1,4.67
15,COc1cccc(NC(=O)CN(C)C(=O)c2ccc(N3CCOCC3)c([N+](=O)[O-])c2)c1,-37.6
16,CCc1ccccc1NC(=O)c1cc(=O)c2ccccc2o1,-1.16
17,O=C(COC(=O)c1ccc(NS(=O)(=O)c2cccs2)cc1O)NC1CCCCC1,8.92
18,O=C(Nc1ccc(S(=O)(=O)Nc2nccs2)cc1)C1CC(=O)N(c2ccc(Cl)cc2)C1 (stereo not drawn),0.55
19,Cn1c(=O)c(=O)n(C)c2cc(S(=O)(=O)N3CCN(Cc4ccccc4)CC3)ccc21,-63.4
20,O=C(NCCc1ccc(F)cc1)c1cc([N+](=O)[O-])ccc1N1CCOCC1,-71.4
21,Cc1ccc(S(=O)(=O)NCc2ccccc2)cc1C(=O)NC1CCCCC1,15.9
22,Cc1ccc(C#CC[N+]2(C)CCCCC2)cc1.[Br-],14

row,SMILES,"hERG current change (%, negative = inhibition) at 10uM [%]"
1,C=CCn1cc(C(=O)NCCOC)c(=O)c2cc(S(=O)(=O)N3CCCCCC3)ccc21,-65.8
2,Cc1cccc(OCC(=O)N2CCN(Cc3cccnc3)CC2)c1.O=C(O)C(=O)O,-3.95
3,CC1Cc2ccccc2N1C(=O)COC(=O)C1=COCCO1 (stereo not drawn),-7.1
4,CCN1CCN(C(c2cccc(OC)c2)c2sc3nc(C)nn3c2O)CC1 (stereo not drawn),19.7
5,COc1ccccc1CC(NC(C)=O)C(=O)NC1CCN(C(=O)Nc2ccccc2F)CC1 (stereo not drawn),28.3
6,CC(=O)c1ccc(N2CCN(C(=O)Nc3ccc(F)cc3)CC2)cc1,-24.5
7,COc1ccc(-c2nnc(CSc3nc4ccccc4c(=O)n3C)o2)cc1OC,-4.89
8,c1ccc(Cc2nn3c(COc4ccccc4)nnc3s2)cc1,6.61
9,S=C1NC(c2ccccc2)=CC(c2ccccc2)N1 (stereo not drawn),6.64
10,COC(=O)c1cc(S(=O)(=O)NCC2CCN(Cc3cc(C)ccc3C)CC2)c[nH]1,-11
11,COC(=O)c1ccc(/C=N\NC(=O)CC(=O)NCCc2ccccc2)cc1,19.8
12,N#Cc1cc(Cl)c(NCC2CCCO2)cc1C#N (stereo not drawn),7.45
13,Cc1ccn2cc(CCNS(=O)(=O)c3ccc4ccccc4c3)nc2c1,-39.6
14,CCCCNc1nc2ccccc2n1CC(=O)Nc1ccc2c(c1)OCCO2,-10.2
15,CCCCCn1c(=O)[nH]c2cc(C(=O)NCCCN3CCCCC3)ccc2c1=O,-33.5
16,COCC1CCCCN1Cc1cn[nH]c1-c1ccc(OC)cc1OC (stereo not drawn),-25.5
17,COc1ccc(N2CCN(C(=O)c3cn(Cc4ccccc4)nc3-c3cccnc3)CC2)cc1,-33.3
18,COc1ccc(-c2ncc(CN3CCC(CO)(Cc4cccc(OC)c4)CC3)cn2)cc1,-4.79
19,CCn1cc(C(=O)NCc2ccccc2)c(=O)c2cc(F)c(N3CCN(C(=O)c4ccco4)CC3)cc21,-39.6
20,Cc1ccc(C2CC(=O)C(C=NCCN3CCN(C(=S)Nc4ccccc4)CC3)=C(O)C2)cc1 (stereo not drawn),-26.4
21,O=C(Nc1cccc(Cl)c1)c1nc[nH]c1C(=O)N1CCN(c2ccccc2)CC1,8.06
22,CCn1nc(-c2ccccc2)nc2c(=O)n(C)c(=O)nc1-2,-27.6

row,SMILES,"hERG current change (%, negative = inhibition) at 10uM [%]"
1,O=C(O)c1nn(-c2cccc(C(F)(F)F)c2)ccc1=O,21.5
2,CN(C)S(=O)(=O)N1CCN(CC(O)COc2ccc(C(=O)c3ccccc3)cc2)CC1 (stereo not drawn),-70.2
3,Cc1ccccc1OCC(=O)OCC(=O)Nc1ccc(N2CCOCC2)cc1,9.51
4,COc1ccccc1C(c1nnnn1C(C)C)N1CCN(C(=O)c2ccco2)CC1 (stereo not drawn),1.24
5,O=C(CN1CCN(Cc2ccc(F)cc2)CC1)NCCc1ccccc1,-13.6
6,CCc1ccc2oc(=O)cc(CN3CCN(Cc4ccccc4)CC3)c2c1,-46.3
7,O=C(CCc1c[nH]c2ccccc12)NC1CC1,14.1
8,CC(=O)Nc1cc(C(=O)N2CCC3(CC2)OCCO3)ccc1Sc1ccc(C)cc1,-16
9,CCN1C(=O)c2ccc(C(=O)O)cc2C1=O,9.2
10,CN(C)CCCN(C(=O)c1ccc(C(=O)c2ccccc2)cc1)c1nc2cc3c(cc2s1)OCCO3.Cl,-50
11,O=C(COc1ncnc2sccc12)Nc1cccc(S(=O)(=O)N2CCOCC2)c1,-2.77
12,CN(CC(=O)Nc1cccc2ccccc12)C(=O)/C=C/c1cccs1,-10.7
13,O=C(c1ccc(F)cc1)N1CCN(C(=O)c2ccc([N+](=O)[O-])cc2)CC1,-63.2
14,CCOC(=O)CSc1nc2ccccc2c(=O)n1CCN1CCOCC1,-50.3
15,CCCc1ccc(S(=O)(=O)N2CCN(C(C)C(=O)NCc3ccc(OC)cc3)CC2)cc1 (stereo not drawn),-57.4
16,CCCc1cc(C(=O)Nc2sc3c(c2C(=O)OCC)CCCC3)no1,6.07
17,CCN(CC(=O)NCc1ccc(F)cc1)C(=O)c1cc2ccccc2o1,-55.9
18,COc1ccc(-c2nc(CNS(=O)(=O)c3ccc(OC)c(OC)c3)cs2)cc1,-1.76
19,COc1cc(CNC(C)C)ccc1OCC(=O)Nc1cccc2ccccc12,-27.2
20,Cc1cc(OCCN2CCCC2)cc(C(C)C)c1.O=C(O)C(=O)O,-0.795
21,CCOc1ccc(NC(=O)c2ccc(NC(=S)NC3CCCCC3)cc2)cc1,20.9
